Reference: PubChem BioAssay AID1857 (The Scripps Research Institute Molecular Screening Center, 2009)
Hit rate of the full screen: of about 1,300 compounds, about 290 (22%) were called active.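 Rule for the calls: active = inhibition above the mean of all tested compounds plus 3 SD (cut at about 19% in these data); inactive = the rest.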 Not all results are given here.

What follows are compounds tested on VIM-2 metallo-beta-lactamase (Pseudomonas aeruginosa) (assay: VIM-2 CCF2 hydrolysis inhibition, orthogonal readout – biochemical, FRET, epi-absorbance artifact exclusion, artefact control for selective VIM-2 inhibitor project, confirmation (AID 1857;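 note: 0% = VIM-2 plus DMSO and 100% = no enzyme wells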)). Conditions: purified VIM-2, CCF2 FRET substrate hydrolysis; at 5.6 µM; hits give high values.

Q: How did the inhibition turn out when `Nc1cccc2c1C(=O)N(Cc1nnc(-c3ccccc3Br)o1)C2=O` was run?
A: Its inhibition is 29.6% (active).

Q: Which inhibition does the source give for `CC(=O)c1ccc(-c2ccc(Cn3c(C)nc4cc(N)c(C)nc43)cc2)cc1` here?
A: Its inhibition is 42.1% (active).

Q: Which inhibition does the source give for `NC(=O)C1CCN(C(=O)COc2ccc3c4c(c(=O)oc3c2)CCC4)CC1` here?
A: The inhibition was -2.54% (inactive).

Q: For `Cn1c2ccccc2c(=O)c2c(O)cccc21`, which inhibition is on record?
A: Its inhibition is -1.24% (inactive).

Q: How did the inhibition turn out when `CCCc1ccc(OCCNC(=O)c2ccco2)cc1` was run?
A: Its inhibition is -1.44% (inactive).

Q: For `COc1ccc(/C=N/N(C)C2=NS(=O)(=O)c3ccccc32)cc1OC`, which inhibition is on record?
A: The inhibition was -2.83% (inactive).

Q: Which inhibition does the source give for `Cc1cc(NCc2ccco2)n2c(nc3ccccc32)c1C#N` here?
A: Its inhibition is -12.9% (inactive).

Q: How did the inhibition turn out when `O=C(NC(=S)Nc1ccccc1C(=O)O)c1ccc(-c2ccc(Br)cc2)o1` was run?
A: Its inhibition is 11.2% (inactive).

Q: For `COc1cc(/C=N/Nc2nn3cnnc3c3ccccc23)cc(OC)c1OC`, which inhibition is on record?
A: Its inhibition is 0.17% (inactive).

Q: How did the inhibition turn out when `COc1ccc(CCn2c(=N)c(C(=O)NCC3CCCO3)cc3c(=O)n4cccc(C)c4nc32)cc1OC` (configuration not stated) was run?
A: Its inhibition is -3.31% (inactive).

Q: `COc1nc(N=C(N)N)nc2c(C)cccc12` was tested. Which inhibition did it give?
A: The inhibition was -4.99% (inactive).

Q: For `COc1ccc(-c2nn3c(-c4ccccc4)nnc3s2)cc1OC`, which inhibition is on record?
A: Its inhibition is 1.85% (inactive).

Q: For `Cc1cc(-c2ccc(/C=N/n3cnnc3)o2)c([N+](=O)[O-])cc1C`, which inhibition is on record?
A: The inhibition was -2.34% (inactive).

Q: How did the inhibition turn out when `CN1CCN(c2ccc(NC(=O)c3ccc4c(c3)[nH]c(=O)n4Cc3ccc(F)cc3)cc2)CC1` was run?
A: The inhibition was -0.35% (inactive).

Q: `O=C(COc1cc2oc(=O)c3c(c2cc1Cl)CCC3)NCCCN1CCOCC1` was tested. Which inhibition did it give?
A: Its inhibition is -0.64% (inactive).

Q: Which inhibition does the source give for `CCOc1cc(/C=C2\SC(N3CCCCC3)=NC2=O)ccc1O` here?
A: Its inhibition is 1.41% (inactive).

Q: For `O=C(NCCCN1CCOCC1)c1cnn2c(-c3ccccc3)cc(-c3ccccc3)nc12`, which inhibition is on record?
A: Its inhibition is -2.83% (inactive).

Q: `O=c1[nH]c(-c2ccccc2)c(-c2ccccc2)[nH]1` was tested. Which inhibition did it give?
A: Its inhibition is -3.81% (inactive).

Q: How did the inhibition turn out when `Cc1cc(C)c2nc3nc(C)cc(C)c3c(N)c2c1` was run?
A: The inhibition was -10.3% (inactive).

Q: Which inhibition does the source give for `CCC1CCCCN1CCCNC(=O)c1cc2c(Cl)nc3ccccc3c2s1` (configuration not stated) here?
A: The inhibition was 3.62% (inactive).

Q: `Cc1cccn2c(=O)c(C=O)c(Nc3ccc(S(N)(=O)=O)cc3)nc12` was tested. Which inhibition did it give?
A: Its inhibition is 2.01% (inactive).

Q: For `CC(NS(=O)(=O)c1ccccc1)c1n[nH]c(=S)n1-c1ccccc1` (configuration not stated), which inhibition is on record?
A: Its inhibition is 38.4% (active).

Q: Which inhibition does the source give for `Nc1nnc2c(C(F)(F)F)nc3ccccc3n12` here?
A: Its inhibition is 2.08% (inactive).

Q: How did the inhibition turn out when `CCOC(=O)N1CCN(C(=O)C2CCN(c3ncnc4c3sc3cccc(F)c34)CC2)CC1` was run?
A: The inhibition was 1.58% (inactive).

Q: With `CCN1CCN(C(=O)Cn2nc(C)n3c(cc4c(OC)cccc43)c2=O)CC1` as the compound, how does the inhibition read?
A: Its inhibition is 1.55% (inactive).

Q: With `COc1cc(NC(=O)C2=C(C)OCCS2)c(Cl)cc1C(=O)NCCN1CCN(C)CC1` as the compound, how does the inhibition read?
A: The inhibition was 2.07% (inactive).

Q: How did the inhibition turn out when `Cn1c(-c2sccc2OCc2cccc(C(F)(F)F)c2)n[nH]c1=S` was run?
A: Its inhibition is 58.2% (active).

Q: `CN(C)CCNc1ccc(-c2n[nH]c(=O)c3ccccc23)cc1[N+](=O)[O-]` was tested. Which inhibition did it give?
A: The inhibition was -1.97% (inactive).

Q: `CCN1CCCC1CNC(=O)c1cc2c(=O)n(C)c3ccccc3c2n1C` (configuration not stated) was tested. Which inhibition did it give?
A: The inhibition was -2.42% (inactive).

Q: Which inhibition does the source give for `CCOc1cc(/C=C2\SC(N3CCCC(C)C3)=NC2=O)ccc1O` (configuration not stated) here?
A: Its inhibition is -2.85% (inactive).

Q: With `Cc1ccc2nc(C)c3c(c2c1)N(c1ccccc1)CC3` as the compound, how does the inhibition read?
A: The inhibition was -1.46% (inactive).

Q: How did the inhibition turn out when `Cc1ccc(Cl)cc1-c1ccc(/C=N/n2cnnc2)o1` was run?
A: The inhibition was -0.56% (inactive).

Q: Which inhibition does the source give for `Fc1ccc(-c2ccc(CNCc3ccccn3)o2)cc1Cl` here?
A: The inhibition was -13.3% (inactive).

Q: For `CCN1CCN(CCNC(=O)c2ccc3c(c2)NC(=O)/C(=C\c2ccc(OC)c(OC)c2)S3)CC1`, which inhibition is on record?
A: The inhibition was 31% (active).

Q: Which inhibition does the source give for `COc1cc(-c2nn3c(-c4cccc(C)c4)nnc3s2)cc(OC)c1OC` here?
A: Its inhibition is 22.2% (active).

Q: How did the inhibition turn out when `COC(=O)c1ccc(-c2noc(CN(Cc3ccccn3)CC3CCCO3)n2)cc1` (configuration not stated) was run?
A: Its inhibition is -11.9% (inactive).

Q: Which inhibition does the source give for `Cc1nc2ccccc2c2oc(C(=O)NCCCN3CCC(C)CC3)cc12` here?
A: The inhibition was 1.71% (inactive).

Q: With `COc1ccc(Cc2nnc(NS(=O)(=O)Cc3ccccc3)s2)cc1` as the compound, how does the inhibition read?
A: Its inhibition is 29.2% (active).

Q: For `O=C1Nc2cc(C(=O)N3CCC(N4CCCCC4)CC3)ccc2S/C1=C\c1ccccc1`, which inhibition is on record?
A: Its inhibition is 53.6% (active).

Q: With `Clc1cc(-c2ccc(/C=N/n3cnnc3)o2)ccc1Br` as the compound, how does the inhibition read?
A: Its inhibition is -1.55% (inactive).

Q: `CCc1cc(=O)oc2cc(C)cc(OCC(=O)N3CCC[C@@H]3C(=O)O)c12` was tested. Which inhibition did it give?
A: Its inhibition is 32.9% (active).

Q: With `CCN(CC)CCOc1ccc2c(c1)C(=NNC(=O)c1ccccn1)c1cc(OCCN(CC)CC)ccc1-2` as the compound, how does the inhibition read?
A: Its inhibition is 2.33% (inactive).

Q: With `CNC(=O)c1ccsc1NC(=O)c1ccc(S(=O)(=O)N2CCOCC2)cc1` as the compound, how does the inhibition read?
A: The inhibition was 37.1% (active).

Q: How did the inhibition turn out when `CC1CCCC(C)N1CCCNC(=O)c1cc2c(=O)n(C)c3ccccc3c2n1C` (configuration not stated) was run?
A: Its inhibition is -7.42% (inactive).

Q: With `C=CCn1c(-c2ccccc2OCC)n[nH]c1=S` as the compound, how does the inhibition read?
A: Its inhibition is 40.4% (active).

Q: For `Cn1c(=O)c2c(nc(N3CCOCC3)n2CCNC2=NCCC2)n(C)c1=O`, which inhibition is on record?
A: The inhibition was 1.09% (inactive).

Q: Which inhibition does the source give for `COc1ccc(Nc2cc(C)nc(-n3nc(C)cc3C)n2)cc1` here?
A: Its inhibition is -53.5% (inactive).

Q: How did the inhibition turn out when `CCOCCCNc1c(CC)c(C)c(C#N)c2nc3ccccc3n12` was run?
A: The inhibition was 0.59% (inactive).

Q: `CC(C)(C)CC(=O)Nc1nnc(SCC(=O)NCc2cccs2)s1` was tested. Which inhibition did it give?
A: Its inhibition is 45.5% (active).

Q: With `COC(=O)c1c(NC(=O)c2ccc(S(=O)(=O)N3CCOCC3)cc2)sc2c1CCN(C(C)C)C2` as the compound, how does the inhibition read?
A: The inhibition was 1.2% (inactive).

Q: How did the inhibition turn out when `CCN(CC)c1ccc2cc(C(N)=O)/c(=N\NC(=O)c3ccncc3)oc2c1` was run?
A: The inhibition was 11.1% (inactive).

Q: For `Cc1cc([N+](=O)[O-])c(-c2ccc(/C=N/n3cnnc3)o2)cc1Cl`, which inhibition is on record?
A: The inhibition was -0.73% (inactive).
